Compounds with a hit are over-represented: about 0.93% of the library has one in this group of screens.
CDC25B-CDK2 inh: human CDC25B-CDK2/CyclinA binding inhibition. 94,000 compounds, 0.72% hits. z-score (concentration not given with the values). HTRF CDC25B-CDK2/CyclinA binding, anti-His/anti-Flag; active compounds read high; in the data active means z-score above about 3.2
TAR Tat displ: HIV-1 TAR-Tat binding disruption | HIV-1 TAR RNA, Tat peptide displacement FRET; active compounds read high | AID 1259389 | 100,000 compounds, 0.6% hits | z-score (no concentration beside the values); active means z-score of 3 or more in at least 2 runs
Starred values were filed as active, the others as inactive; . = no result shown.

SMILES	CDC25B-CDK2 inh	TAR Tat displ
O=C(Nc1ccccc1)Nc1cnns1	20*	-0.51
CCOc1cc(C2SCC(=O)Nc3c2c(C)nn3-c2nc3ccccc3s2)ccc1O (configuration not stated)	-1.1	0.69
CNCCc1c[nH]c2ccccc12	-0.91	.
Cc1nn(-c2nc3ccccc3s2)c2c1C(c1ccc(F)cc1)SCC(=O)N2 (configuration not stated)	-1.1	0.87
C=CC[N+]12CN3CN(CN(C3)C1)C2	4.3*	.
O=C1C[C@@H]2OCC=C3CN4CC[C@]56c7ccccc7N1[C@H]5[C@H]2[C@H]3C[C@H]46	.	1.4
C[C@H](N)[C@H](O)c1ccc(O)c(O)c1	.	8.2*
NCCc1c[nH]c2ccccc12	-0.02	0.19
Clc1ccc(CC2=NCCN2)cc1	.	0.54
CN1CCc2cc(O)cc3c2[C@H]1Cc1ccc(O)c(O)c1-3	-0.62	.
CCC1c2cccn2-c2ccccc2CN1C(=O)NC(C)C (configuration not stated)	.	1.2
CCc1ccc(CNCCc2c[nH]c3ccccc23)cc1	-0.73	0.71
CN1CSC2=C(C#N)C(c3cccc(Br)c3)CC(=O)N2C1 (configuration not stated)	5.2*	0.16
Cc1nn(-c2nc3ccccc3s2)c2c1C(c1cccc(O)c1)SCC(=O)N2 (configuration not stated)	-1.4	-0.56
Cc1cc(C(F)(F)F)n(-c2nc(C(=O)N3CC4CC(C3)c3cccc(=O)n3C4)cs2)n1 (configuration not stated)	.	1.8
CNCCc1c[nH]c2ccc(O)cc12	9.8*	.
Cc1nn(-c2nc3ccccc3s2)c2c1C(c1ccc(O)c(O)c1)SCC(=O)N2 (configuration not stated)	-1.9	6.5*
CC(C)C1c2cccn2-c2ccccc2CN1C(=O)Nc1ccc(F)cc1 (configuration not stated)	.	1
CCOc1cc(C2SCC(=O)Nc3n[nH]c(C)c32)ccc1OCC(N)=O (configuration not stated)	-2.2	3.3
CN1CC=C(c2noc(CCC(=O)N3CCC(Cc4ccccc4)CC3)n2)CC1	-1.1	0.93
Cc1c2ccncc2c(C)c2c1[nH]c1ccccc12	4.2*	-7.3
O=C(NCc1ccco1)N1Cc2ccccc2-n2cccc2C1c1ccc(F)cc1 (configuration not stated)	.	-0.78
CN(C)[C@@H]1C(=O)C(C(N)=O)=C(O)[C@@]2(O)C(=O)C3=C(O)c4c(O)cccc4[C@@](C)(O)[C@H]3[C@H](O)[C@@H]12	.	22*
CC(C)=CCCC1(C)C=Cc2c(O)c3c(c(CC=C(C)C)c2O1)OC12C(CC4CC1C(C)(C)OC2(C/C=C(/C)C(=O)O)C4O)C3=O (configuration not stated)	.	3.1
C(=C(c1ccccc1)c1ccccc1)C1CN2CCC1CC2 (configuration not stated)	-1.8	0.71
CCOc1cc(C2SCC(=O)Nc3c2c(C)nn3-c2nc(C)cc(C)n2)ccc1O (configuration not stated)	-1.3	0.3
Nc1c(C(=O)NCc2ccccc2)c2nc3ccccc3nc2n1Cc1ccco1	12*	-4.3

Screens as filed in PubChem BioAssay.
